Inconclusive results are not listed. Entries that show only a call come without a potency. Active and inactive are the calls of the source. Calls follow the shape of the full dose curve.

Sequence of Atrial natriuretic peptide receptor 1 (Homo sapiens) (P16066 whole entry, looked up): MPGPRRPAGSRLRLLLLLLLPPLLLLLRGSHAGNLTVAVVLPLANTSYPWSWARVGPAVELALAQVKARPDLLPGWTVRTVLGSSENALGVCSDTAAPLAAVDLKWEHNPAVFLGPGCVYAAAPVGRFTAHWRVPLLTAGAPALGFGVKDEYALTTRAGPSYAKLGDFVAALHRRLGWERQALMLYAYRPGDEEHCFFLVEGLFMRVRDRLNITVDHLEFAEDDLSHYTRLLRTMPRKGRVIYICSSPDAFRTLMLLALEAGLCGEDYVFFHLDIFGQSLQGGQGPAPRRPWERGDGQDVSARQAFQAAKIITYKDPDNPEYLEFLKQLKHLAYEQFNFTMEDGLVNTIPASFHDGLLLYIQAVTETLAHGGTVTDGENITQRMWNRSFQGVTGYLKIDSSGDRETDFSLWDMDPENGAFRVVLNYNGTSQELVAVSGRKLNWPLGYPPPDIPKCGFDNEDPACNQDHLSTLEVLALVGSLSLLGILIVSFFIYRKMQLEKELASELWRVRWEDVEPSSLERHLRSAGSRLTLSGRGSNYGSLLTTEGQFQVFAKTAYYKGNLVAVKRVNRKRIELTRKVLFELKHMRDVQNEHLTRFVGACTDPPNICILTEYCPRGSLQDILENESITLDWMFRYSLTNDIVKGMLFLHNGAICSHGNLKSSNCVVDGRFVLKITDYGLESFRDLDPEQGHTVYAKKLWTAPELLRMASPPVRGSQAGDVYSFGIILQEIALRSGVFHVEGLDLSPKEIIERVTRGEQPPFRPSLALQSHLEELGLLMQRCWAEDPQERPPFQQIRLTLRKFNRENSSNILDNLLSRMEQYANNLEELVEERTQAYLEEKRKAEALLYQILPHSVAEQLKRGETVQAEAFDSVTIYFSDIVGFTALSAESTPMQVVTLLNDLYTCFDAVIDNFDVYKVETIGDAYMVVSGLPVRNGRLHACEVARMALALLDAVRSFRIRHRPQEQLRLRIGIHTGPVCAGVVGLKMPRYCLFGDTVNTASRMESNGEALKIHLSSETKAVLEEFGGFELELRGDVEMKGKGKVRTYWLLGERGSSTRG

This experiment concerns the target Atrial natriuretic peptide receptor 1 (Homo sapiens) (UniProt P16066). The experiment in a line: Natriuretic polypeptide receptor (hNpr1) antagonism - Pilot screen (AID 1347049).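 Also: agonist-evoked cGMP luminescence read 20 min after hNppA addition.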 The following applies: hNpr1 cells, antagonist mode cGMP read-out; series mostly up to 57.5 µM. The procedure, abridged:
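Readout is cGMP-driven firefly luciferase luminescence in HEK293 cells carrying hNpr1 and a PDE5-domain GloSensor, read before and 20 min after 0.1 nM hNppA stimulation. Cells had 2% substrate reagent for 2 h and test compound for 30 min.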
For the compound `C[C@@H](NC(=O)/C(C#N)=C/c1ccc(O)c(O)c1)c1ccccc1`, the Potency result is “inactive”. As for `CC(C)NC[C@H](O)COc1cccc2[nH]ccc12`, the entry is “inactive”. To `COc1ccccc1N1CCN(CCCCNS(=O)(=O)c2cccc3c(N(C)C)cccc23)CC1` belongs “inactive”; to `C#CCN1C(C)=C(C(=O)OC)C(c2cccc([N+](=O)[O-])c2)C(C(=O)OCC)=C1C` (stereo not drawn), “inactive”. For the compound `O=P(O)(O)C(Cl)(Cl)P(=O)(O)O`, the Potency result was “inactive”. As to `CC(C)(C=O)Cc1cc(C(C)(C)C)c(O)c(C(C)(C)C)c1`, the Potency result is “inactive”. To `NC(N)=NC(=O)c1nc(Cl)c(N2CCCCCC2)nc1N` belongs “inactive”; to `Cn1ncc(S(=O)(=O)Cc2ccccc2)c(Br)c1=O`, “inactive”. Regarding `C=C[C@H]1CN2CC[C@@H]1C[C@@H]2[C@@H](O)c1ccnc2ccc(OC)cc12`, the Potency result was “inactive”.

With `NCCCS(=O)(=O)O`, the Potency entry is “inactive”. `Brc1c(Br)c(Br)c2n[nH]nc2c1Br`: the Potency entry was “inactive”. Regarding `CC(=O)N[C@H](C(=O)O)C(C)(C)SN=O`, the Potency result is “inactive”. To `CCCCCCCCc1ccc(-c2ccc(C(=O)O)cc2)cc1` belongs “inactive”; to `c1cnc2c(c1)ccc1cccnc12`, “inactive”; to `CCCCCCCCCCCCCCCCCCNC(=O)OCC(COP(=O)([O-])OCC[n+]1ccsc1)OC` (stereo not drawn), “inactive”.

For `CN1CCc2cc(NC(=O)Nc3cccnc3)ccc21`, the Potency entry is “inactive”. To `O=C(c1ccc(OCCCc2cnc[nH]2)cc1)C1CC1` belongs “inactive”. To `NC(=O)C(=O)O` belongs “inactive”; to `O=C(O)CC1CCCc2ccccc2C1O` (stereo not drawn), “inactive”. To `O=Nc1ccc2oc(=O)ccc2c1` belongs “inactive”; to `O=c1[nH]c2cc([N+](=O)[O-])c([N+](=O)[O-])cc2[nH]c1=O`, “inactive”.

Turning to `CCCCCCCC/C=C\CCCCCCCC(=O)NCCO`, the Potency entry is “inactive”.

On to `C[N+](C)(CCCCCC[N+](C)(C)CCCN1C(=O)c2cccc3cccc(c23)C1=O)CCCN1C(=O)c2cccc3cccc(c23)C1=O`, for which the Potency entry is “inactive”. To `CCCN(CC1CC1)c1nc(C)nc(Nc2c(Cl)cc(Cl)cc2Cl)c1Cl` belongs “inactive”; to `Cn1c(=O)c2[nH]c(-c3ccccc3)nc2n(C)c1=O`, “inactive”; to `CSc1ccccc1N1CCN(CCCCCC(=O)NC2CCCc3ccccc32)CC1` (stereo not drawn), “inactive”. As to `NO`, the Potency result is “inactive”. As for `Fc1ccc(C(OCCCc2cnc[nH]2)c2ccc(F)cc2)cc1`, the entry is “inactive”; as for `O=C(CCCCCN1CCN(c2ccccc2-c2ccccc2)CC1)NC1CCCc2ccccc21` (stereo not drawn), “inactive”; as for `NCCCCCCCCCCN`, “inactive”. With `N#C/C(=C\c1ccc(O)c(O)c1)C(=O)NCc1ccccc1`, the Potency result is “inactive”. As for `COC(=O)c1c(C)[nH]c(C)c1C(=O)c1ccccc1Cc1ccccc1`, the entry is “inactive”; as for `Nc1ncnc2c1c(I)cn2[C@@H]1C[C@H](N)[C@@H](O)[C@H]1O`, “inactive”. `COc1cccc(C(=O)NCCN2CCN(c3ccc(Cl)cc3)CC2)c1`: the Potency entry was “inactive”. As for `COc1ccccc1CNCCCCCCNCCCCCCCCNCCCCCCNCc1ccccc1OC`, the entry is “inactive”.

Regarding `CCCCCCCCCCCCCCCCCC(=O)NCC(COP(=O)([O-])OCC[N+](C)(C)C)OCC` (stereo not drawn), the Potency entry is “inactive”.

With `NCCCCC(=O)O`, the Potency entry was “inactive”. To `N.N.N.N.N.N.N.N.N.N.N.N.N.N.O.O.[Ru+4].[Ru+5].[Ru+5]` belongs “inactive”.

Source of the values: PubChem BioAssay (NCATS).
